About 79,000 compounds went through this panel and 15% of them were active in at least one assay; those are over-represented in the sample as a whole. Values without a mark were called inactive. No stated cut-off is given here; in the data, active means growth inhibition above about 70%; inactive means the rest.
Test: NCI Yeast Anticancer Drug Screen. Data for the bub3 strain (AID 167)
Conditions: S. cerevisiae bub3 mutant strain, stronger effect = higher value; at 50.0 µM unless noted
Procedure, shortened: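 Mutant yeast screening strain plus compound; vehicle-treated cultures serve as the 0% inhibition reference.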

**Q.** For `O=c1[nH]c(=O)n(C2CC(O)C(CO)O2)cc1OCCCc1ccccc1` (configuration not stated), which growth inhibition is on record?
**A.** Its growth inhibition is -0.5%.

**Q.** Which growth inhibition does the source give for `CC(=O)Nc1ccc(NC(=O)NCCCCCCNC(=O)Nc2ccc(NC(C)=O)cc2)cc1` here?
**A.** The growth inhibition was -1.7%.

**Q.** With `Nc1nc2cc(F)ccc2o1` as the compound, how does the growth inhibition read?
**A.** The growth inhibition was -21.6%.

**Q.** For `CCc1cccc(CC)c1NC(=O)OCCN(CC)CC`, which growth inhibition is on record?
**A.** Its growth inhibition is 11.6%.

**Q.** Which growth inhibition does the source give for `O=c1oc2ccccc2cc1O` here?
**A.** The growth inhibition was -18.3%.

**Q.** Which growth inhibition does the source give for `Fc1ccc2c(c1)SC1Oc3ccccc3-c3c1c-2nn3-c1ccccc1` (configuration not stated) here?
**A.** Its growth inhibition is -11.1%.

**Q.** With `CCN(CC)c1c(C)c(-c2ccccc2)n[n+]([O-])c1-c1ccccc1` as the compound, how does the growth inhibition read?
**A.** Its growth inhibition is 17.9%.

**Q.** Which growth inhibition does the source give for `Cc1ccc(N2CCC(O)C2)cc1` (configuration not stated) here?
**A.** Its growth inhibition is -8.4%.

**Q.** For `CC1COC(C)(C)P(=O)(c2ccccc2)C1` (configuration not stated), which growth inhibition is on record?
**A.** Its growth inhibition is -7.15%.

**Q.** With `CCC(C(N)=O)c1ccccc1` (configuration not stated) as the compound, how does the growth inhibition read?
**A.** Its growth inhibition is -3.9%.

**Q.** For `N#Cc1c(C(F)(F)F)cc(-c2cccs2)nc1SC(C(=O)Nc1cc(C(F)(F)F)cc(C(F)(F)F)c1)c1ccccc1` (configuration not stated), which growth inhibition is on record?
**A.** Its growth inhibition is 9.1%.

**Q.** For `CCCCCCC(=O)C/C(=N/NC(N)=S)C(=O)NC1C2CC3CC(C2)CC1C3` (configuration not stated), which growth inhibition is on record?
**A.** Its growth inhibition is -2.3%.

**Q.** Which growth inhibition does the source give for `Cc1ccc(S(=O)(=O)C2CC(=O)N(c3ccc(F)c(Cl)c3)C2=O)cc1` (configuration not stated) here?
**A.** Its growth inhibition is 4.2%.

**Q.** For `N#CCCCCCOCCOCCOCCOCCOCCCCCC#N`, which growth inhibition is on record?
**A.** Its growth inhibition is -1.75%.

**Q.** With `CC12C(=C(C#N)C(=N)N1c1ccc(Cl)c(Cl)c1)C=C(O)CC2SCCS(=O)(=O)O` (configuration not stated) as the compound, how does the growth inhibition read?
**A.** The growth inhibition was -11.4%.

**Q.** For `FC(F)(F)c1cc(NC(=S)SCc2ccc3c(c2)OCO3)ccc1Cl`, which growth inhibition is on record?
**A.** The growth inhibition was 59.2%.

**Q.** With `O=c1nc2c(c(-c3ccc(F)cc3)[nH]1)COC/C2=C\c1ccc(F)cc1` as the compound, how does the growth inhibition read?
**A.** The growth inhibition was 28.6%.
